Assay results as given in PubChem BioAssay AID1441 (NMMLSC, 2008).
In all, about 220,000 compounds went through this assay and about 830 (0.38%) were called active. Shown is part of a subset that was picked to be rich in actives. Values without a mark were called inactive. No rule for the calls is given here.

Each molecule was assayed against Regulator of G-protein signaling 16 (Homo sapiens) + Guanine nucleotide-binding protein G(o) subunit alpha (Homo sapiens) (UniProt O15492+P09471) (assay: modulators of RGS16 binding to Galphao, primary screen, biochemical, human proteins, multiplexed bead flow cytometry (AID 1441;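 also: Galphao activated by GDP with aluminum fluoride before binding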)). Details: bead-based flow cytometry RGS16-Galphao binding, fluorescence; at 10 µM; actives lie on both sides.
Chain of Regulator of G-protein signaling 16 (Homo sapiens) + Guanine nucleotide-binding protein G(o) subunit alpha (Homo sapiens) (O15492 whole entry, looked up): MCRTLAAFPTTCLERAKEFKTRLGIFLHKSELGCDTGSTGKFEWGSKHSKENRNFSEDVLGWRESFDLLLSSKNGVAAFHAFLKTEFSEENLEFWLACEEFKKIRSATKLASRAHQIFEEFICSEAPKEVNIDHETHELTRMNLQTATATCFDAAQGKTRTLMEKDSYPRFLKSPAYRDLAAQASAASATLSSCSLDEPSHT
Chain of Regulator of G-protein signaling 16 (Homo sapiens) + Guanine nucleotide-binding protein G(o) subunit alpha (Homo sapiens) (P09471 whole entry, looked up): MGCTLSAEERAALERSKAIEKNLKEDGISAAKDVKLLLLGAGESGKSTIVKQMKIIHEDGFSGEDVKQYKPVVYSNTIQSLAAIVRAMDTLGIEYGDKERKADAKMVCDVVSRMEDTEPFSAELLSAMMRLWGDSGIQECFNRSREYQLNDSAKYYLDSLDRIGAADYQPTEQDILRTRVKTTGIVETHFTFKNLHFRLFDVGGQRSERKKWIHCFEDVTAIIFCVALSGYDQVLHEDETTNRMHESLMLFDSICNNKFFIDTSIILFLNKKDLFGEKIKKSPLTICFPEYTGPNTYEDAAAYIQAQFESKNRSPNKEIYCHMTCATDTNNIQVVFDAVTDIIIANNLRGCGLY

Row | SMILES | binding response (% of control)
1 | CC(C)N(CC#CCC1(O)c2ccccc2-c2ccccc21)C(C)C | 180% [activator] (active)
2 | CCOC(=O)c1c(-c2ccccc2)oc2ccc(OC(=O)N(C)C)cc12 | 116%
3 | O=[N+]([O-])c1ccc(C2C3C(c4ccccc4)=NC4(CCCCC4)N32)cc1 (stereo not given) | 100%
4 | COc1ccc(CN2C(=O)NC(=O)/C(=C\c3ccc(OC)c(OC)c3OC)C2=O)cc1 | 97.6%
5 | CCOC(=O)C1(Cc2ccc(Cl)cc2)CCN(C(C)CCn2cccn2)CC1 (stereo not given) | 102%
